# Data reported in the supplement of paper PMC6897291.
# Tested on: RIVA
# Assay: growth inhibition by drug alone (1 - RLU/untreated control) (fraction); higher = stronger inhibition
# Settings: 177Lu-lilotomab satetraxetan 0 ug/ml
# Experimental: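 RIVA (RI-1) ABC-DLBCL cells were pretreated or not for 18 h with 0.5 ug/ml 177Lu-lilotomab satetraxetan (600 MBq/mg), washed and seeded (3000 cells/well) on 384-well plates pre-printed with the Selleck Cambridge Cancer Compound library. Viability was read by RealTime-Glo luminescence on days 3-6 after seeding. Effect = 1 - RLU/mean RLU of the 48 untreated no-drug control wells per plate; Bliss score = (M-E)/(1-Fa).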
Structure (SMILES),"growth inhibition by drug alone (10 nM, time (day): 3)","growth inhibition by drug alone (10 nM, time (day): 4)","growth inhibition by drug alone (10 nM, time (day): 5)","growth inhibition by drug alone (10 nM, time (day): 6)","growth inhibition by drug alone (100 nM, time (day): 3)","growth inhibition by drug alone (100 nM, time (day): 4)","growth inhibition by drug alone (100 nM, time (day): 5)","growth inhibition by drug alone (100 nM, time (day): 6)"
C[C@@H]1CN(CC(=O)Nc2ccc3c(c2)Cc2cccc(-c4cc(=O)cc(N5CCOCC5)o4)c2S3)C[C@H](C)O1,-0.0136,-0.0829,-0.153,-0.417,-0.282,-0.285,-0.284,-0.465
CO[C@H]1C[C@@H]2CC[C@@H](C)[C@@](O)(O2)C(=O)C(=O)N2CCCC[C@H]2C(=O)O[C@H]([C@H](C)C[C@@H]2CC[C@@H](OCCO)[C@H](OC)C2)CC(=O)[C@H](C)/C=C(\C)[C@@H](O)[C@@H](OC)C(=O)[C@H](C)C[C@H](C)/C=C/C=C/C=C/1C [Everolimus (RAD001)],0.776,0.768,0.744,0.653,0.811,0.826,0.827,0.801
Cc1ccc(C(=O)Nc2ccc(CN3CCN(C)CC3)c(C(F)(F)F)c2)cc1C#Cc1cnc2cccnn12,-0.13,-0.226,-0.275,-0.383,0.59,0.607,0.6,0.53
CN(C)c1ccccc1CN1CCCN(Cc2ccccc2N(C)C)C1c1ccncc1,-0.0275,-0.0402,-0.0946,-0.333,-0.107,-0.0882,-0.101,-0.219
COc1ccc(C2CC(c3ccccc3)=NN2c2ccc(S(N)(=O)=O)cc2)cc1 (stereo not given),-0.0673,-0.122,-0.182,-0.683,-0.196,-0.182,-0.21,-0.396
